# Bioassay records as filed in PubChem BioAssay.
# Rce1 inhib: inhibitors of yeast Ras-converting enzyme. Q03530. yeast membranes, quenched prenylated peptide cleavage fluorescence. calls only. 290,000 compounds, 0.27% hits. AID 2563;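 active = fall in fluorescence gain of 50% or more versus controls, with final raw signal at or below 3038400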;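 also: plate controls were neutral control wells for no effect and wells lacking membranes for full effect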
# Target sequence (Q03530 whole entry, looked up): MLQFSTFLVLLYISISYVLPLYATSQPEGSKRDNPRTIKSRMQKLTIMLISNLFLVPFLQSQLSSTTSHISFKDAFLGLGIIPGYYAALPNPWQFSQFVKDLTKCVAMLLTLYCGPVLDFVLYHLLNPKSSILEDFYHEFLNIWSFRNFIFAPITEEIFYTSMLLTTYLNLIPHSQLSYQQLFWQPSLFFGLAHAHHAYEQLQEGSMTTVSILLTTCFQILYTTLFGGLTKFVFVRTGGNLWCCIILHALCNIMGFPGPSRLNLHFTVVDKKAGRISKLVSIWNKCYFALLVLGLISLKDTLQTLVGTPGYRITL
# DNA FID counter: displaces DNA intercalator in HCV helicase counter-screen; inhibition, % at 7.9 µM; 290,000 compounds, 0.17% hits; AID 1845; DNA fluorescent intercalator displacement, fluorescence; in the data active = inhibition above about 37%;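 also: 0% = vehicle and 100% = reference compound; higher means more ethidium bromide displaced from hairpin DNA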
# Kir21 inh: blocks the mouse Kir2.1 inward-rectifier potassium channel; P35561; HEK293-Kir2.1, FluxOR thallium flux fluorescence; hits give low values; B-score at 10 µM; 310,000 compounds, 0.85% hits; AID 1672;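 active = fluorescence ratio B-score at or below minus 3 SD of library scores, with starting-brightness B-score within 2 SD, cut at about -4.2 in these data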;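 also: channel flux triggered by added potassium and thallium sulfate stimulus; B-score of peak minus minimum fluorescence over baseline after thallium stimulus; more negative B-score means stronger Kir2.1 block with less thallium influx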
# M18AAP inhibitor: blocks P. falciparum M18 aspartyl aminopeptidase; AID 1822; inhibition, % at 7.35 µM; 290,000 compounds, 1.2% hits; recombinant PfM18AAP, H-Glu-NHMec fluorogenic cleavage;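 active = inhibition above the campaign mean inhibition over all tested compounds plus 3 SD, cut at about 28% in these data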;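 also: 0% = plate median of test compound wells and 100% = 2 mM ZnCl2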
# * = called active by the depositor; i = inactive; / = no result shown; + = active, no number. The list is not random: actives were taken first. Their share in the collection is about 2.3%.
SMILES,Rce1 inhib,DNA FID counter,Kir21 inh,M18AAP inhibitor
CC(=O)N1CCn2c3c(c4cc(C)ccc42)CCCC31 (configuration not stated),i,-25,1.6,-6
Cc1ccc(N/C(N)=N/c2nc(C)cc(C)n2)cc1,i,-3,-0.02,-4
CCN(CCC(=O)Nc1ccc(Br)c(C)c1)Cc1ccccc1,i,12,-5.7*,-7
COc1ccc(C(=O)NC2CC2)cc1OC1CCN(Cc2ccc(NC(C)=O)cc2)CC1,i,-3,0.87,1
COc1ccc(OC)c(NC(=O)CSc2ccc3nnc(-c4ccccn4)n3n2)c1,i,-15,1.4,-7
CCCCCCCCn1c(=O)c(C(=O)OCC)c(O)c2ccccc21,i,-7,-0.2,7
Cc1c2c(n3c(nc4ccccc43)c1C#N)N(CCN(C)C)CC2,i,18,-0.58,3
O=C(CSc1nnc(NC(=O)c2ccccc2F)s1)NCc1ccco1,i,-7,-1.9,8
CN1CCN(CC(=O)N2c3ccccc3C(C)(c3ccccc3)CC2(C)C)CC1 (configuration not stated),i,16,-6.2*,-6
C=CCc1cc(C)ccc1OCCOCCC(C(=O)OCC)C(=O)OCC,i,-25,-8.6*,-3
CCn1c(COc2ccc(Cl)cc2)nnc1SCc1ccc(C#N)cc1,i,-31,-4.8*,-4
CCOC(=O)c1cnc2c(C)c(Cl)ccc2c1NCCCN1CCOCC1,i,54*,1.1,3
O=[N+]([O-])/C=C/c1cn(Cc2ccc(Cl)cc2)c2ccccc12,i,-4,-5.7*,3
Cc1cc(C)cc(NC(=O)[C@H](Cc2c[nH]c3ccccc23)NC(=O)[C@@H]2Cc3ccccc3CN2)c1,/,40*,1.3,10
Cc1ccccc1Oc1ccccc1N,i,0,0.4,4
O=C(Cc1ccc(Cl)cc1)NCCCn1ccnc1,i,5,0.97,-4
Cn1c(=O)[nH]c(=O)c2c1nc(Br)n2CCCc1ccccc1,i,-9,-0.8,2
Cc1ccc(CN(C)CC(=O)NC(C)c2ccccc2)cc1 (configuration not stated),i,-1,-4.3*,-2
OCCCCNCc1ccc(OCc2ccc(Cl)cc2Cl)cc1,i,30,-7.1*,-15
CNC(=O)c1nnsc1S(=O)(=O)c1ccc(Cl)cc1,i,7,-8.7*,-285
Cc1ccc(C(=O)NCCN2C3=NC[C@@H](Cc4ccccc4)N3C[C@H]2Cc2ccc(O)cc2)cc1Br,i,22,-6.8*,1
Cc1ccc(C(=O)NC(=S)NNC(=O)COc2ccccc2C)cc1,i,-2,-1.6,4
COc1ccc(N2C(=O)C(Cl)=C(Nc3ccccc3O)C2=O)cc1,/,-3,1.3,29*
CC[C@@H](C)[C@H](CN[C@H](CNC)C(C)C)NC[C@@H](C)c1ccc(CC(C)C)cc1,i,29,-8.8*,0
COc1cccc(NC(=O)C2CCN(c3cnccn3)CC2)c1,i,-12,-0.56,-4
SMILES,Rce1 inhib,DNA FID counter,Kir21 inh,M18AAP inhibitor
c1ccc(Nc2nc(NCc3ccco3)c3ccccc3n2)cc1,i,19,-17*,3
C[N+]1(CC(=O)NNc2c3ccccc3nc3ccccc23)CCOCC1,i,43*,-0.44,1
Cc1cccn2c(=O)c3cc(C(=O)NCCN4CCOCC4)c(=N)n(CCc4ccccc4)c3nc12,i,18,-0.28,2
CC1CCN(c2nc(-c3cccnc3)nc3scc(-c4ccccc4)c23)CC1,i,-1,-0.47,-1
CC(=O)N(C)c1ccc(NS(=O)(=O)c2cccc3nsnc23)cc1,i,-3,-0.36,-8
O=C1c2ccccc2C(=O)N1CCC(c1ccc(F)cc1)c1ccco1 (configuration not stated),i,-9,-4.8*,4
CCOC(=O)Cn1cc(/C=C/[N+](=O)[O-])c2ccccc21,i,-12,2,11
COc1ccc(C2C(C(=O)c3ccco3)=C(O)C(=O)N2CC2CCCO2)cc1OC (configuration not stated),i,-7,-0.05,2
CC(C)(C)NCC(O)CON=C1c2ccccc2-c2ccccc21 (configuration not stated),i,45*,-2,-6
c1ccc(-c2ccccc2OCCCCN2CCCCCC2)cc1,i,27,-6.6*,-1
CCOc1ccc(/C=C/[N+](=O)[O-])c2ccccc12,i,-3,-8.3*,22
C=CCn1c(CSc2nc3ccccc3s2)nnc1SCC(=O)NCc1ccccc1,i,-34,-5.2*,-1
CCOc1ccc(S(=O)(=O)N(C)CC(=O)N2CCN(CC)CC2)cc1,i,-1,0.43,-12
COc1ccc(Cn2ccnc2SCC(=O)Nc2ccccc2OC)cc1,i,-34,-4.5*,-1
COc1ccc(CNc2nc(NCc3ccc(OC)cc3)n(S(C)(=O)=O)n2)cc1,i,-17,-2.4,0
CC1CCN(S(=O)(=O)c2cnc[nH]2)CC1,i,-6,0.07,-3
